Source: PubChem BioAssay (several laboratories)
Only some compounds are listed: those with a hit (about 3.9% of all), similar ones and a draw of the others.
TROY signal inh: blocks TROY-dependent signaling in reporter cells | Q293 LMP1-TROYcd NF-kB luciferase reporter, 4 h | AID 1347056 | 0.98% of 360,000 active | inhibition, % at 10 µM;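 active means compounds whose plate-normalised and pattern-corrected inhibition of the luciferase reporter signal at the single screening dose is 50% or more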
TWEAK-Fn14 inh: TWEAK-Fn14 signaling inhibition; TWEAK-stimulated Fn14 reporter cells, luciferase luminescence, 8 h; inhibition, % at 10 µM; 2% of 360,000 active; in the data active means inhibition above about 50%
HIF-2a block: HIF-2a inhibition; 786-0 RCC cells HIF-2a reporter, luciferase luminescence, overnight; inhibition, % at 18.8 µM; 0.72% of 360,000 active; AID 624352;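 active means inhibition of the luminescence signal of 40% or more relative to plate controls, in a single-dose primary screen at 18.75 µM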
aSyn 5UTR inh: MLPCN primary screen, SNCA 5' untranslated region | alpha-synuclein 5'UTR reporter, inhibitor activity | inhibition, % (tested at 7.5 µM) | 0.82% of 300,000 active | AID 1813; in the data active means inhibition above about 60%; inconclusive means no clear call, values can overlap the other calls;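 further: H4 neuroglioblastoma cells stably carrying SNCA 5'UTR luciferase fusion; 0% = DMSO wells and 100% = positive control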
TRAIL sens C8: sensitizes caspase-8 expressing cells to TRAIL. 1% of 360,000 active. NB7+C8 cells + TRAIL, ATPlite viability luminescence. inhibition (viability loss, TRAIL sensitization), % at 10 µM;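 active means compounds causing at least 50% loss of cell viability in the single-dose screen, relative to plate controls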
HSP90 inh: blocks HSP90-mediated luciferase refolding in reticulocyte lysate; inhibition, % at 5.6 µM; 0.91% of 290,000 active; Rabbit reticulocyte lysate, luciferase refolding luminescence, 3 h;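 active means inhibition above the screen-wide mean plus 3 SD, computed separately per campaign, cut at about 16% in these data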;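 further: 0% = DMSO wells and 100% = 60 µM geldanamycin wells; inhibitors lower the luminescence because luciferase stays unfolded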
* hit, by the source's call.

Screening O=C(NCc1cccs1)c1nc2c(nnn2Cc2ccccc2Cl)c(=O)[nH]1 returned TROY signal inh 83*, TWEAK-Fn14 inh 96*, HIF-2a block 76*, aSyn 5UTR inh 77*, TRAIL sens C8 25 and HSP90 inh 2.
Screening O=C(Nc1ccc(-c2nc3ccccc3o2)cc1)c1ccc2c(c1)OCO2 returned TROY signal inh -31, TWEAK-Fn14 inh 1, HIF-2a block -54, aSyn 5UTR inh -66, TRAIL sens C8 4 and HSP90 inh 0.
Screening CCCCOc1ccc(C(=O)Nc2ccc(OCC(=O)N3CCOCC3)cc2)cc1 returned TROY signal inh -36, TWEAK-Fn14 inh -7, HIF-2a block -163, aSyn 5UTR inh -51, TRAIL sens C8 70* and HSP90 inh -1.
Screening COc1cccc(-c2cc(C(F)(F)F)n3nc(N)nc3n2)c1 returned TROY signal inh -16, TWEAK-Fn14 inh -15, HIF-2a block -11, aSyn 5UTR inh 26, TRAIL sens C8 4 and HSP90 inh 0.
`Cc1cc(C(O)c2ncc(-c3ccccc3)[nH]2)ccc1F` (stereo not drawn) gave TROY signal inh -19, TWEAK-Fn14 inh -13, HIF-2a block -44 and TRAIL sens C8 -7.
Screening O=C(NCCN1CCOCC1)NC1(C(F)(F)F)Oc2ccc(Cl)cc2O1 (stereo not drawn) returned TROY signal inh -121, TWEAK-Fn14 inh -76, HIF-2a block 7, aSyn 5UTR inh -61, TRAIL sens C8 52* and HSP90 inh -2.
Screening C#CCn1cc(CNC[C@H]2O[C@@H](n3cnc4c(=O)[nH]c(N)nc43)[C@H](O)[C@@H]2O)c2ccccc21 returned TROY signal inh 3, TWEAK-Fn14 inh -15, HIF-2a block 18 and TRAIL sens C8 -6.
Screening COc1ccc(C(=O)N/C(=C/c2ccc(Cl)cc2)C(=O)Nc2ccc(C(=O)O)cc2)cc1 returned TROY signal inh -24, TWEAK-Fn14 inh 100*, HIF-2a block 12, aSyn 5UTR inh -1, TRAIL sens C8 -5 and HSP90 inh -10.
For CSc1ccc(CN2CCC2(C)C(=O)NCc2cccc(C(F)(F)F)c2)cc1 (stereo not drawn) the results were TROY signal inh -13, TWEAK-Fn14 inh -14, HIF-2a block 9 and TRAIL sens C8 15.
`COCCC(=O)N1CCCC(CNS(=O)(=O)c2ccc(OC)cc2)C1` (stereo not drawn) gave TROY signal inh 1, TWEAK-Fn14 inh -3, HIF-2a block 4, aSyn 5UTR inh -13, TRAIL sens C8 -6 and HSP90 inh -3.
Screening COc1cc2sc3ccc(-c4ccc(N(C)C)nc4)cc3c(=O)c2cc1OC returned aSyn 5UTR inh -141.
Screening C=CCN1C(=O)/C(=C/c2ccc(OC(C)=O)c(OCC)c2[N+](=O)[O-])SC1=S returned TROY signal inh 43, TWEAK-Fn14 inh 60*, HIF-2a block -133, aSyn 5UTR inh 41, TRAIL sens C8 43 and HSP90 inh -2.
Screening O=C(/C=C/c1ccccc1)c1c[nH]c2ccccc12 returned TROY signal inh -70, TWEAK-Fn14 inh -4, HIF-2a block -233, aSyn 5UTR inh -98, TRAIL sens C8 58* and HSP90 inh 0.
`COc1ccccc1CCC(=O)Nc1nc2ccccc2[nH]1` gave TROY signal inh -49, TWEAK-Fn14 inh 50*, HIF-2a block -208, aSyn 5UTR inh -223, TRAIL sens C8 34 and HSP90 inh -1.
`COc1ccccc1N1CCN(Cc2ccc(O)c3ncccc23)CC1` gave TROY signal inh 2, TWEAK-Fn14 inh 8, HIF-2a block 5, aSyn 5UTR inh 77*, TRAIL sens C8 65* and HSP90 inh 4.
`Cc1c(C(=O)N2CCc3ccccc32)oc2ccccc12` gave TROY signal inh -52, TWEAK-Fn14 inh 13, HIF-2a block -231, aSyn 5UTR inh -126, TRAIL sens C8 61* and HSP90 inh 2.
Screening CC(C)CNc1ncnc2c1ncn2[C@H]1CN(Cc2cccs2)C[C@@H](CO)O1 returned TROY signal inh -2, TWEAK-Fn14 inh -2, HIF-2a block 9 and TRAIL sens C8 -17.
`Fc1ccc(NC(=S)Nc2cccnc2)c(F)c1F` gave TROY signal inh -7, TWEAK-Fn14 inh 2, HIF-2a block -6, aSyn 5UTR inh -16, TRAIL sens C8 -7 and HSP90 inh -3.
`Cc1ccc(C)c(Nc2c([N+](=O)[O-])cc(C(=O)N3CC(=O)Nc4ccccc43)cc2[N+](=O)[O-])c1` gave TROY signal inh 10, TWEAK-Fn14 inh 32, HIF-2a block 33, aSyn 5UTR inh 78*, TRAIL sens C8 18 and HSP90 inh 2.
CC1(c2ccccc2)NC(=O)N(CC(=O)NCC2CCCO2)C1=O (stereo not drawn) was read as TROY signal inh -5, TWEAK-Fn14 inh 0, HIF-2a block 6 and TRAIL sens C8 -3.
CCOc1cc2c3c(c1)C(C)=CC(C)(C)N3C(=O)C2=O was read as TROY signal inh 15, TWEAK-Fn14 inh 20, HIF-2a block 14, aSyn 5UTR inh -74, TRAIL sens C8 4 and HSP90 inh 1.
O=C(N/N=C(\c1ccccc1)c1cccnc1)c1ccc(O)cc1 was read as TROY signal inh -11, TWEAK-Fn14 inh -7, HIF-2a block -4, aSyn 5UTR inh -2, TRAIL sens C8 -1 and HSP90 inh 3.
Cc1cc(C)c(Cc2c(C)nc3c(C(=O)NCc4ccco4)cnn3c2C)c(C)c1 was read as TROY signal inh 88*, TWEAK-Fn14 inh 73*, HIF-2a block -6, aSyn 5UTR inh 7, TRAIL sens C8 18 and HSP90 inh 6.
`COc1ccc(C2=Nn3c(nnc3-c3ccco3)SC2)cc1OC` gave TROY signal inh 1, TWEAK-Fn14 inh -40, HIF-2a block 18, aSyn 5UTR inh 79*, TRAIL sens C8 7 and HSP90 inh -2.
O=C(Cc1ccccc1)O/N=C1\CCCc2ccccc21 was read as TROY signal inh 1, TWEAK-Fn14 inh 0, HIF-2a block 17, aSyn 5UTR inh 1, TRAIL sens C8 -1 and HSP90 inh 1.
`CC(C)Cn1c(-c2ccncc2)n[nH]c1=S` gave TROY signal inh 5, TWEAK-Fn14 inh -9, HIF-2a block 29, aSyn 5UTR inh 5, TRAIL sens C8 8 and HSP90 inh -3.
For O=C(Nc1ccccc1NC(=O)c1ccco1)c1ccco1 the results were TROY signal inh -15, TWEAK-Fn14 inh -11, HIF-2a block 14, aSyn 5UTR inh 11, TRAIL sens C8 -5 and HSP90 inh -2.
Screening N=c1c(C(=O)NC2CCCCC2)cc2c(=O)n3ccccc3nc2n1Cc1ccccc1 returned TROY signal inh -8, TWEAK-Fn14 inh -19, HIF-2a block 5, aSyn 5UTR inh 25, TRAIL sens C8 28 and HSP90 inh 0.
`COc1cc(-c2nnc3n2N=C(c2ccccc2)CS3)cc(OC)c1OC` gave TROY signal inh 8, TWEAK-Fn14 inh 35, HIF-2a block 3, aSyn 5UTR inh 63*, TRAIL sens C8 12 and HSP90 inh -2.
